# Results reported in the supplement of paper PMC6555819.
# Tests used:
# Assay in all cases: PBM binding z-score (relative to random genomic background probes); higher = stronger binding; sequences stand for … in GC…GCGATTGACAGCGTAGAATGAAGG
# [1] = test system: FXR:RXRa (NR concentration 270 nM, RXRa partner concentration 90 nM)
# How it was run: (§1)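 Random background probes are the reference for binding z-scores. These scores derive from regression-normalized fluorescence on custom Agilent 4×180K protein-binding microarrays incubated 1 h with ligand-free nuclear receptor dimers. Binding was detected with antibodies against each partner (one per run).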
# [2] = test system: LXRa:RXRa (NR concentration 270 nM, RXRa partner concentration 90 nM)
# How it was run: as §1
# [3] = test system: LXRa homodimer (NR concentration 270 nM)
# How it was run: as §1
# [4] = test system: LXRb:RXRa (NR concentration 270 nM, RXRa partner concentration 90 nM)
# How it was run: as §1
# [5] = test system: LXRb homodimer (NR concentration 270 nM)
# How it was run: as §1
# [6] = test system: PPARa:RXRa (NR concentration 270 nM, RXRa partner concentration 90 nM)
# How it was run: as §1
# [7] = test system: PPARg:RXRa (NR concentration 180 nM, RXRa partner concentration 90 nM)
# How it was run: as §1
# [8] = test system: PPARg:RXRa 270nM:90nM, anti-RXR (NR concentration 270 nM, RXRa partner concentration 90 nM)
# How it was run: as §1
# [9] = test system: PPARg:RXRa 30nM:10nM, anti-RXR (NR concentration 30 nM, RXRa partner concentration 10 nM)
# How it was run: as §1
# [10] = test system: PPARg:RXRa 90nM:30nM, anti-RXR (NR concentration 90 nM, RXRa partner concentration 30 nM)
# How it was run: as §1
# [11] = test system: PPARg:RXRa DBDmut IVT, anti-RXR (DBD mutation: RXRa K156A/R161A, NR concentration 270 nM, RXRa partner concentration 90 nM)
# How it was run: as §1
# [12] = test system: PPARg:RXRa IVT, anti-PPARg (NR concentration 270 nM, RXRa partner concentration 90 nM)
# How it was run: as §1
# [13] = test system: PPARg DBDmut:RXRa IVT, anti-PPARg (DBD mutation: PPARg1 K132A/R137A, NR concentration 270 nM, RXRa partner concentration 90 nM)
# How it was run: as §1
# [14] = test system: PPARg DBDmut IVT, anti-PPARg (DBD mutation: PPARg1 K132A/R137A, NR concentration 270 nM)
# How it was run: as §1
# [15] = test system: PPARg homodimer (NR concentration 180 nM)
# How it was run: as §1
# [16] = test system: PXR:RXRa (NR concentration 270 nM, RXRa partner concentration 90 nM)
# How it was run: as §1
# [17] = test system: PXR homodimer (NR concentration 270 nM)
# How it was run: as §1
# [18] = test system: RARa:RXR (NR concentration 270 nM, RXRa partner concentration 90 nM)
# How it was run: as §1
# [19] = test system: RARa homodimer (NR concentration 270 nM)
# How it was run: as §1
# [20] = test system: RARb:RXRa (NR concentration 270 nM, RXRa partner concentration 90 nM)
# How it was run: as §1
Sequence,PBM binding z-score [1],PBM binding z-score [2],PBM binding z-score [3],PBM binding z-score [4],PBM binding z-score [5],PBM binding z-score [6],PBM binding z-score [7],PBM binding z-score [8],PBM binding z-score [9],PBM binding z-score [10],PBM binding z-score [11],PBM binding z-score [12],PBM binding z-score [13],PBM binding z-score [14],PBM binding z-score [15],PBM binding z-score [16],PBM binding z-score [17],PBM binding z-score [18],PBM binding z-score [19],PBM binding z-score [20]
CTACCTAGGTGAACAAGGTCGTTGATTACTATTC,0.921,0.98,0.31,1.61,-0.219,2.31,1.31,1.36,-0.0446,0.717,4.5,3.81,0.734,0.335,1.52,2.25,1.14,1.95,0.759,1.5
TCATATAGGTATTACAGGTGAAAGTCGGCATCTA,1.47,2.05,1.08,1.34,0.496,1.67,1.1,2.38,4.15,3.27,3.05,1.69,0.864,0.68,1.37,0.945,0.656,1.39,1.42,0.578
TGAATGGGGTTATAAGATCAGGGAACGTTGCAAA,3.48,2.4,0.471,4,2,4.74,3.24,3.32,1.77,2.79,2.58,2.71,2.28,1.59,2.39,2.25,1.48,3.06,2.01,1.69
ATCCCTAGGTAACAAGTTCAGTGAAAGAGAGGAC,0.484,0.833,0.361,0.843,0.823,0.724,0.555,0.236,0.0944,0.289,0.293,0.638,0.652,0.582,1.15,1.7,1.53,0.808,0.946,1.51
AATACAGGGTCATCGTAGCCCAGAGTACGCACAG,6.98,5.87,2.36,4.47,1,5.89,6.62,6.26,3.25,4.75,3.35,5.25,2.19,2.43,2.47,4.07,0.552,4.59,0.855,4.29
GCATATAGGTAATACAAGGTGAACGTCCGATTGT,0.337,1.82,0.257,0.685,-0.32,1.55,1.47,1.12,0.658,0.861,4.57,3.63,0.578,0.846,0.673,0.252,0.124,1.37,0.675,0.51
CCTTACGGGTCAAGGTTCTAGCACGGGTGGTACG,5.14,3.35,-0.039,2.64,-0.204,4.86,4.7,5.18,2.28,4.24,1.5,3.25,0.0121,-0.395,2.56,2.98,-0.35,3.97,0.251,4.05
TCTATTTGGTCAAAGGTCACACACTCGAAATGCG,6.32,5.68,4.22,5.83,3.24,6.7,10.6,9.27,9.35,10.1,3.39,6.25,3.22,2.73,5.3,5.91,1.76,7.03,3.85,5.42
CCTGTTAGGTCAATGGTCAGCTAAAGCAGCTCGC,3.84,2.92,0.645,2.06,1.38,3.49,3.07,4.36,2.03,3.91,3.49,3.13,-0.195,-0.0792,2.54,1.43,0.214,2.39,1.21,4.14
CCTGCTAGGTCAATGGACAGCTAAAGCAGCTCGC,2.71,2.11,-0.488,1.29,-0.325,2.73,1.63,2.17,0.0027,1.05,3.92,3.11,-0.347,-0.89,0.928,0.497,-0.327,1.2,-0.377,3.75
CCGACTGGGGCATAAGGTTACCATCAGCCAGCCC,0.308,1.43,-0.15,0.516,-1.51,1.9,2.3,2.99,1.18,2.32,2.93,3.1,-0.916,-1.26,0.425,0.317,-0.375,1.06,-0.135,1.37
CAAACTAGGTCAATAGGTCAAAGTCCGCTTCCCG,5.97,5.58,3.46,4.5,1.42,5.97,9.53,7.87,6.52,8.3,8.58,8.3,2.88,0.687,6.16,4.57,0.894,6.73,3.02,5.04
TCATATAGCTAAATGCTAGGTGAAAGTCCGATCT,0.567,0.2,-0.0142,0.288,-0.55,0.6,0.313,1.67,2.82,2.07,1.45,0.452,0.679,0.932,0.101,0.31,-0.278,0.514,-0.0788,0.00512
TCTAGGAGGCCAGAGGGTCACTCAAGAGGTACGG,1.5,0.891,-0.426,0.559,-1.15,2.65,1.87,3.02,2.76,2.99,1.84,1.03,-0.0331,-0.364,0.662,1.42,-0.35,2.08,-0.215,2.58
